A549 viability: A549 cytotoxicity, counter-screen for Nrf2 inhibitors. Potency, µM (top dose mostly 46 µM), for inactives: top-dose activity change, negative = cytotoxicity, hits mostly inhibitors. hit rate 0.16% among 390,000. A549 ARE-Fluc cells, CellTiter-Fluor viability, 18-24 h. AID 504648; further: on the % scale 0 is the no-effect control and ±100 the full control effect
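A549 ARE_Fluc cells in 5% FBS OPTI-MEM were exposed to compounds in concentration-response for 18-24 h at 37 deg C. Viability was read by CellTiter-Fluor fluorescence (Ex 405/Em 525) after 30 min, before the luciferase read.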
Nrf2 block: inhibitors of Nrf2 signaling; A549 ARE-Fluc reporter, luciferase luminescence, 18-24 h; Potency, µM (series often up to 46 µM), inactives show top-dose activity change, negative = inhibition, actives largely listed as inhibitors; hit rate 2.1% among 360,000; AID 504444; further: on the % scale 0 is the no-effect control and ±100 the full control effect; nearly all actives have a fitted effect of over 60% in size
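Reporter: ARE-Fluc in A549. Exposure: 18-24 h, 37 °C, 5% CO2, 5% FBS OPTI-MEM. Readouts: fluorescent cytotoxicity (CellTiter-Fluor), then luminescent Nrf2 signal after BugLite.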
HepG2 viability: counter-screen for TGF-b inhibitors: cytotoxicity in HepG2 cells; hit rate 0.76% among 410,000; Potency, µM (series often up to 46.1 µM), without a hit: at the highest dose activity change, negative = cytotoxicity, most hits filed as cytotoxic; HepG2 CAGA-GFP viability, ATP luminescence, 18 h
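HepG2 CAGA-GFP cells (1000/well, DMEM with 1% FBS) received compound, then TGF-beta at 500 pg/mL final, and were incubated 18 hours at 37 degrees C. Viability was read by CellTiter-Glo luminescence. Media-only wells were set as complete cell-killing and DMSO as no toxicity.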
ATXN viability: reduces viability in counter-screen for ATXN expression inhibitors; S2 cells (HEK-293 line with an ATXN2-luciferase reporter) viability, CellTiter-Fluor protease fluorescence, 24 h; Potency, µM (series often up to 56.7 µM), actives largely listed as cytotoxic; hit rate 0.49% among 400,000; AID 651635; further: nearly all actives have a fitted effect of over 40% in size
ATXN2 expr inh: reduces ATXN2 reporter expression in HEK-293 cells; HEK-293 ATXN2-luciferase reporter, luminescence, 24 h; Potency, µM (doses to about 57 µM), for the others: at the top dose activity change, negative = inhibition, most hits filed as inhibitors; hit rate 0.72% among 360,000; AID 1745845; further: on the % scale 0 is the no-effect control and ±100 the full control effect; nearly all actives have a fitted effect of over 55% in size
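ATXN2-luciferase reporter cells (luciferase flanked by upstream and downstream ATXN2 gene portions) were treated 24 h at 37 °C with compounds at up to 57 uM. SteadyGlo luminescence gave expression; GF-AFC fluorescence gave viability.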
TGFb SMAD3 inh: TGF-b pathway inhibition. HepG2 CAGA-GFP TGF-b/SMAD3 reporter, GFP fluorescence, 18 h; TGF-beta stimulated, 500 pg/mL final. Potency, µM (series often up to 46.1 µM), without a hit: at the highest dose activity, negative = inhibition, hits mostly inhibitors. hit rate 1.2% among 410,000; further: on the % scale 0 is the no-effect control and ±100 the full control effect; nearly all actives have a fitted effect of over 65% in size
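TGF-beta reporter screen: HEPG2 CAGA-GFP, 1% FBS, 500 pg/mL TGF-beta final, 18 h; per-cell GFP summed per well; curves fitted and categorized by class.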
An asterisk follows results filed as active; [ ] = another dose, or the depositor's remark. Shown are actives, neighbours in structure and some others; about 3.8% of the full set was active somewhere. The call rests on the fitted dose curve; in most records, active means well fitted curve in the direction sought with a large enough effect; inconclusive means small, poorly fitted or top-dose-only effect, or another doubt; inactive means no such curve, though single readings can be large; an effect the other way counts as inactive or inconclusive. Potency means the concentration at half of the fitted maximal effect.

CC(NC(=O)Cn1ncc(Cl)c(Cl)c1=O)C12CC3CC(CC(C3)C1)C2 (stereo unspecified) was read as A549 viability 0.3%, Nrf2 block 0.9%, HepG2 viability 2.6%, ATXN viability 17.8µM*, ATXN2 expr inh inconclusive and TGFb SMAD3 inh -5.4%.
Screening CCOC(=O)[C@]12CCCC=C1N(Cc1cccc3ccccc13)C(=O)[C@H](CC(=O)N1CCSCC1)C2 returned ATXN viability inconclusive and ATXN2 expr inh -7.0%.
COc1ccc(CCNC(=O)Cn2nc(C)n3c(cc4occc43)c2=O)cc1OC was read as A549 viability 8.6%, Nrf2 block 8.8%, HepG2 viability 0.0%, ATXN viability inactive, ATXN2 expr inh 12.0% and TGFb SMAD3 inh -1.3%.
`COc1ccccc1C(=O)Oc1c(Sc2ccccc2)c(C)nn1-c1ccccc1` gave A549 viability inconclusive, Nrf2 block 8.2%[9.27 µM], HepG2 viability -93.7%, ATXN viability 11.2µM*, ATXN2 expr inh inconclusive and TGFb SMAD3 inh inconclusive.
Cc1ccc(SC[C@H](Cc2ccccc2)N2CC[C@@H](C(C)(C)C)CCC2=O)cc1 was read as HepG2 viability 0.9% and TGFb SMAD3 inh -10.0%.
Screening CCn1c(-c2ccccc2F)nc2cc(NC(C)=O)cc(C(=O)N(C)Cc3cn(C)nc3C)c21 returned ATXN viability inactive.
Screening NNc1ncnc2scc(-c3ccc(Cl)cc3)c12 returned A549 viability 1.2%, Nrf2 block -17.4%, HepG2 viability -30.3%, ATXN viability inactive, ATXN2 expr inh 15.8µM* and TGFb SMAD3 inh -39.2%.
Clc1ccccc1CN1CCC(Cc2ccccc2)CC1 was read as A549 viability 2.3%, Nrf2 block 7.1%, HepG2 viability -41.5%, ATXN viability inactive, ATXN2 expr inh 8.1% and TGFb SMAD3 inh -21.9%.
For O=C(Oc1c(CN2CCOCC2)cc(Cl)c2cccnc12)c1ccc(F)cc1 the results were Nrf2 block 23.1µM*, HepG2 viability -39.4%, ATXN viability inconclusive, ATXN2 expr inh inconclusive and TGFb SMAD3 inh inconclusive.
For O=C(CSc1nc(-c2ccc(F)cc2)[nH]c1-c1ccccc1)Nc1ccccc1 the results were A549 viability -23.9%, Nrf2 block 20.6µM*, HepG2 viability -20.3%, ATXN viability inactive, ATXN2 expr inh -18.2% and TGFb SMAD3 inh inconclusive.
For COc1ccc2c(c1)c(CC(=O)Nc1ccccc1OC)c(C)n2C(=O)c1ccc(Cl)cc1 the results were A549 viability -0.7%, Nrf2 block -21.9%, HepG2 viability -0.5%, ATXN viability inactive, ATXN2 expr inh -11.0% and TGFb SMAD3 inh -31.1%.
Screening O=C(CN1c2cccc3cccc(c23)S1(=O)=O)Nc1ccc(F)c(F)c1F returned A549 viability -1.6%, Nrf2 block -20.6%, HepG2 viability 9.8%, ATXN viability inactive, ATXN2 expr inh -15.9% and TGFb SMAD3 inh -3.3%.
For CCc1nc2ccc(C(=O)Nc3cc(-c4ccccc4)ccc3OC)cn2c1N(C)CCCc1ccccc1 the results were HepG2 viability -32.7%, ATXN viability inactive, ATXN2 expr inh -10.0% and TGFb SMAD3 inh 5.0%.
`CN(C(=O)c1ccc(OCC=C(c2ccccc2)c2ccccc2)cc1)c1ccccc1I` gave A549 viability 4.1%, Nrf2 block 13.3%, HepG2 viability -13.7% and TGFb SMAD3 inh -21.9%.
Screening CCc1nc2ccc(C(=O)Nc3cc(-c4ccccc4)ccc3OC)cn2c1N(C)CCC(C)C returned HepG2 viability -108.2%, ATXN viability inconclusive, ATXN2 expr inh inconclusive and TGFb SMAD3 inh inconclusive.
